Bioassay records: PubChem BioAssay, Broad Institute
RAD52 anneal inh: RAD52 (human) annealing inhibition | recombinant RAD52 DNA annealing, FRET fluorescence | inhibition, % at 18.7 µM | 360,000 compounds, 0.46% hits;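 active = every replicate showing at least 50% inhibition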
NSD2 inh: NSD2 (human) methyltransferase inhibition | NSD2 peptide methylation, AlphaScreen, 120 min | O96028 | inhibition, % at 12.5 µM | 310,000 compounds, 0.54% hits | AID 743445; in the data active = inhibition above about 50%
miR122 inh: blocks miR-122 activity in Huh7 sensor cells. activation (reporter increase), % at 12.5 µM. 340,000 compounds, 0.3% hits. Huh7 miR-122 Renilla luciferase sensor, 48 h; neutral wells = 0, positive control = 100;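 active = mean replicate activation score at least 90 and every replicate individually at or above 90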;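 note: higher luciferase means less miR-122 activity so hits act as miR-122 inhibitors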
AF4-AF9 inh: blocks AF4 peptide binding to human AF9. AlphaScreen, biotin-AF4 peptide binding to FLAG-AF9. 350,000 compounds, 0.47% hits. AID 651704. P42568. inhibition, % at 10 µM;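 active = every replicate reaching a set inhibition limit, whatever the replicate mean, cut at about 25% in these data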
CASP6 VEID inh: caspase-6 (human) enzyme inhibition | P55212 | purified caspase-6, Z-VEID-R110 cleavage fluorescence | inhibition, % at 12.5 µM | 350,000 compounds, 0.53% hits;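 active = mean inhibition across replicates at least about 35%, with every replicate also reaching that limit, limit read from the data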
AlphaScreen art: interferes with AlphaScreen signal, flagging NSD2 false positives. shares compounds with NSD2 inh. AlphaScreen artifact counterscreen, preloaded methylated H4 peptide. AC35, µM (series often up to 10 µM). 1,500 compounds, 9.4% hits. AID 1053174; call rule not given here
Large screens that a line does not name were inactive (follow-up assays come after a bar, where shown). Shown are actives, neighbours in structure and some others; about 1.5% of the full set was active somewhere.

O=C(C=Cc1ccccc1)c1cc(Br)ccc1O	NSD2 inh 54 | AlphaScreen art inactive
COCC(=O)Nc1ccc2c(c1)OC[C@H](C)N(C(=O)c1ccccn1)C[C@H](C)[C@H](OC)CN(C)C2=O	none (no result: RAD52 anneal inh, NSD2 inh, AF4-AF9 inh, CASP6 VEID inh)
O=C(COC(=O)c1ccccc1F)NC1CC1	NSD2 inh 52 (no result: miR122 inh) | AlphaScreen art inactive
CCNC(=O)[C@H]1[C@H](CO)[C@H]2Cn3c(ccc(-c4cccc(F)c4)c3=O)[C@H]2N1Cc1cc(F)ccc1F	none (no result: NSD2 inh, miR122 inh, AF4-AF9 inh, CASP6 VEID inh)
C[C@@H]1CN([C@@H](C)CO)C(=O)c2cccc(NC(=O)C3CCOCC3)c2O[C@H]1CN(C)Cc1ccc(Oc2ccccc2)cc1	none (no result: NSD2 inh)
O=C(C[C@H]1CC[C@H]2[C@@H](COC[C@@H](O)CN2C(=O)c2ccccc2F)O1)NCc1ccccc1	none (no result: NSD2 inh)
CN(C)c1cc(N/N=C\c2ccccc2)nc(N(C)C)n1	NSD2 inh 103, AF4-AF9 inh 26 (no result: miR122 inh) | AlphaScreen art inactive
C[C@H]1CN([C@@H](C)CO)C(=O)c2cc(NC(=O)C3CCCCC3)ccc2O[C@H]1CN(C)C(=O)Nc1ccc(F)cc1	none (no result: NSD2 inh)
COc1ccc(CCNC(=O)CN2C(=O)C(=O)N(C3CCCC3)C2=O)cc1OC	NSD2 inh 55 (no result: miR122 inh) | AlphaScreen art inactive
C[C@@H]1CCCCO[C@H](CN(C)Cc2ccncc2)[C@H](C)CN([C@@H](C)CO)C(=O)c2cc(NS(=O)(=O)c3ccccc3)ccc2O1	none (no result: NSD2 inh)
Cc1ccc(S(=O)(=O)Nc2ccc3c(c2)CC(=O)N([C@H](C)CO)C[C@@H](C)[C@@H](CN(C)Cc2ccc(Oc4ccccc4)cc2)O3)cc1	none (no result: NSD2 inh)
Cn1c(SCc2ccccc2C#N)nc2ccccc2c1=O	NSD2 inh 100 | AlphaScreen art inactive
O=C(O)CC1S/C(=N/N=C/C=C/c2ccccc2[N+](=O)[O-])NC1=O (configuration not stated)	none (no result: RAD52 anneal inh, AF4-AF9 inh, CASP6 VEID inh)
COc1ccc(CCC(=O)Nc2ccc(S(=O)(=O)Nc3nccc(C)n3)cc2)cc1	NSD2 inh 76, CASP6 VEID inh 58 | AlphaScreen art inactive
Cn1c(=O)[nH]c(=O)c2c1nc(CN1CCOCC1)n2CCc1ccccc1	none (no result: RAD52 anneal inh, AF4-AF9 inh, CASP6 VEID inh)
COc1cccc(-c2ccc3c(c2)[C@H]2[C@H](CCN2C(=O)C2CCOCC2)[C@@H](CO)N3)c1	none (no result: NSD2 inh)
C/C=C/c1ccc([C@@H]2[C@H](CO)N(C(=O)C3CCC3)C23CN(S(=O)(=O)CC)C3)cc1	none (no result: NSD2 inh, miR122 inh)
CCCCCNc1nc(NCCCO)c(C#N)c2c1CN(C)CC2	NSD2 inh 51 (no result: RAD52 anneal inh, AF4-AF9 inh, CASP6 VEID inh) | AlphaScreen art inactive
COc1ccc(CN2CCN(c3ncnc4scc(-c5ccc(F)cc5)c34)CC2)cc1	none
COc1ccccc1CN(Cc1cc2cc3c(cc2[nH]c1=O)OCCO3)Cc1nnnn1Cc1ccco1	NSD2 inh 60 (no result: RAD52 anneal inh, AF4-AF9 inh, CASP6 VEID inh) | AlphaScreen art inactive
N#Cc1cc2ccc(N3CCOCC3)cc2cc1C#N	NSD2 inh 120, CASP6 VEID inh 64 | AlphaScreen art inactive
c1ccc(CCN2CN=C(Nc3nc4ccccc4s3)NC2)cc1	NSD2 inh 64 | AlphaScreen art inactive
C[C@H]1CCCCO[C@@H](CN(C)Cc2ccncc2)[C@@H](C)CN([C@@H](C)CO)C(=O)c2cc(N(C)C)ccc2O1	none (no result: NSD2 inh)
CC(C)=NOCC(=O)Nn1c(COc2c(C)cccc2C)nc2ccccc2c1=O	NSD2 inh 57 | AlphaScreen art inactive
CO[C@H]1CN(C)C(=O)c2cc(NC(C)=O)ccc2OC[C@H](C)N(Cc2cncnc2)C[C@H]1C	none (no result: NSD2 inh)
C[C@@H]1CCCCO[C@@H](CN(C)CC2CCCCC2)[C@@H](C)CN([C@@H](C)CO)C(=O)c2cc(N(C)C)ccc2O1	none (no result: NSD2 inh)
C[C@@H]1CN([C@@H](C)CO)C(=O)c2cc(-c3ccccc3)cnc2O[C@@H]1CN(C)C(=O)Cc1ccccc1	none (no result: RAD52 anneal inh, NSD2 inh, CASP6 VEID inh)
O=C(O)CC(C(=O)O)N1C(=O)/C(=C/C=C/c2ccco2)SC1=S (configuration not stated)	NSD2 inh active, CASP6 VEID inh 81 | AlphaScreen art inactive
O=C(O)CCCN1C(=O)/C(=C/C=C/c2ccco2)SC1=S	NSD2 inh 110, CASP6 VEID inh 82 (no result: miR122 inh) | AlphaScreen art inactive
COc1ccccc1-c1coc2c(CN3CCC(C)CC3)c(O)ccc2c1=O	none
CCCN1C(=O)C(NC(C)=O)c2ccccc21 (configuration not stated)	none (no result: RAD52 anneal inh, AF4-AF9 inh, CASP6 VEID inh)
O=C1/C(=C/c2ccccc2)CN(C(=O)CCN2CCOCC2)C/C1=C\c1ccccc1	NSD2 inh 68 | AlphaScreen art inactive
O=C(O)c1ccc(-c2cccc(Cl)c2)o1	none (no result: AF4-AF9 inh)
COc1ccccc1/C=N/Nc1cc(N(C)C)nc(N(C)C)n1	NSD2 inh 100, AF4-AF9 inh 29 (no result: miR122 inh) | AlphaScreen art inactive
COc1ccc(OC)c(C(=O)Nc2c(O)ccc3ccccc23)c1	NSD2 inh 52 (no result: miR122 inh) | AlphaScreen art inactive
Cc1ccc(NC(=O)Cn2nnc(C(=O)NCc3ccccc3)c2N)cc1C	NSD2 inh 56 (no result: AF4-AF9 inh) | AlphaScreen art inactive
Cc1cc(=O)[nH]c(COc2ccccc2)n1	NSD2 inh 55 (no result: RAD52 anneal inh, AF4-AF9 inh, CASP6 VEID inh) | AlphaScreen art inactive
COc1ccc(S(=O)(=O)Nc2ccc3c(c2)C(=O)N([C@@H](C)CO)C[C@H](C)[C@@H](CN(C)C(=O)NC2CCCCC2)O3)cc1	none (no result: NSD2 inh)
COc1ccc(-c2cn[nH]c2N)cc1	NSD2 inh 63 (no result: RAD52 anneal inh, AF4-AF9 inh, CASP6 VEID inh) | AlphaScreen art inactive
COc1ccc(C2/C(=C(\O)c3cccc(OC)c3)C(=O)C(=O)N2c2ccccn2)cc1 (configuration not stated)	NSD2 inh 116 (no result: AF4-AF9 inh) | AlphaScreen art inactive
CC1(C)Cc2c(c(-c3ccco3)[nH]c(=O)c2C#N)CS1	NSD2 inh 94 (no result: RAD52 anneal inh, AF4-AF9 inh, CASP6 VEID inh) | AlphaScreen art inactive
O=C(NCC[C@@H]1CC[C@H](NS(=O)(=O)c2cccc(F)c2)[C@H](CO)O1)C1CCCC1	none (no result: NSD2 inh)
NS(=O)(=O)c1ccc(N/N=C/c2ccncc2)cc1	NSD2 inh 128 | AlphaScreen art inactive
CSc1nsc(SCC(=O)Nc2cccc(NC(C)=O)c2)n1	NSD2 inh 63 (no result: miR122 inh) | AlphaScreen art inactive
Nc1nc(Nc2ccccc2F)nc(NCc2ccccc2)c1[N+](=O)[O-]	none
O=C(C[C@H]1C[C@H]2c3cc(NC(=O)c4cccnc4)ccc3O[C@H]2[C@@H](CO)O1)NC1CCCCC1	none (no result: NSD2 inh)
Cc1ccc(-n2cccc2/C=C2/C(=N)N3C(=NC2=O)SN=C3S(C)(=O)=O)cc1Cl	NSD2 inh 127 (no result: RAD52 anneal inh, AF4-AF9 inh, CASP6 VEID inh) | AlphaScreen art inactive
O=C(O)c1cccc(-n2cccc2C=C2C(=O)c3ccccc3C2=O)c1	none (no result: miR122 inh, CASP6 VEID inh)
Oc1c(N=Nc2ccc(F)cc2)ccc2ccccc12	none (no result: miR122 inh)
COc1ccc2c(c1OC)C(=O)OC2C1c2c(cc3c(c2OC)OCO3)CCN1C (configuration not stated)	none (no result: NSD2 inh)
O=C1CC2(CCCCC2)CC(=O)N1CCc1ccccc1	NSD2 inh 75 (no result: miR122 inh) | AlphaScreen art inactive
CCCC(=O)Nc1cc(C)cn(Cc2c(F)cccc2Cl)c1=O	NSD2 inh 76 | AlphaScreen art inactive
COc1ccc(N(C)S(=O)(=O)c2cccc(C(=O)NCC(c3ccco3)N3CCCC3)c2)cc1 (configuration not stated)	none (no result: miR122 inh)
CC(C)NC(=O)N(C)C[C@@H]1Oc2ccc(NC(=O)Nc3ccccc3)cc2CC(=O)N([C@H](C)CO)C[C@@H]1C	none (no result: NSD2 inh)
